# From the supplement of paper PMC8728848
# The sample as a whole holds a higher share of the strongest signals than the screen did.
# Tests used:
# Assay in all cases: glycan array binding signal (z-score within array); higher = stronger binding
# Details in all cases: glycan notation: IUPAC condensed, linker removed; mutation: E227A
# [1] = target: Fuc(a1-2)Gal(b1-3)GalNAc(a1-3)[Fuc(a1-2)]Gal(b1-4)Glc
# How it was run: (§1)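 Arrays were curated from the Consortium for Functional Glycomics database, 3228 in total, and kept only where the protein sequence was available. Binding is expressed as a within-array Z-score. This score was averaged across arrays of the same protein sequence at different concentrations or buffers and across linkers, and negative values can be read as non-binding.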
# [2] = target: Fuc(a1-2)Gal(b1-3)GlcNAc(b1-3)[Gal(b1-4)GlcNAc(b1-6)]Gal(b1-4)Glc
# How it was run: as §1
# [3] = target: Fuc(a1-2)Gal(b1-3)[Fuc(a1-4)]GlcNAc(b1-2)Man(a1-3)[Fuc(a1-2)Gal(b1-3)[Fuc(a1-4)]GlcNAc(b1-2)Man(a1-3)]Man(b1-4)GlcNAc(b1-4)GlcNAc
# How it was run: as §1
# [4] = target: Fuc(a1-2)Gal(b1-4)Fuc(a1-3)]GlcNAc(b1-2)Man(a1-3)[Fuc(a1-2)Gal(b1-4)[Fuc(a1-3)]GlcNAc(b1-2)Man(a1-6)]Man(b1-4)GlcNAc(b1-4)GlcNAc
# How it was run: as §1
# [5] = target: Fuc(a1-2)[Gal(a1-3)]Gal(b1-3)GlcNAc(b1-3)GalNAc
# How it was run: as §1
# [6] = target: Fuc(a1-2)[Gal(a1-3)]Gal(b1-4)[Fuc(a1-3)]GlcNAc(b1-3)GalNAc
# How it was run: as §1
# [7] = target: Fuc(a1-2)[Gal(a1-4)]Gal(b1-4)GlcNAc
# How it was run: as §1
# [8] = target: Fuc(a1-2)[GalNAc(a1-3)]Gal(b1-3)GlcNAc(b1-3)GalNAc
# How it was run: as §1
# [9] = target: Fuc(a1-2)[GalNAc(a1-3)]Gal(b1-4)[Fuc(a1-3)]GlcNAc
# How it was run: as §1
# [10] = target: Fuc(a1-2)[GalNAc(b1-3)]Gal
# How it was run: as §1
# [11] = target: Fuc(a1-3)[Gal(b1-4)]GlcNAc6S
# How it was run: as §1
# [12] = target: Fuc(a1-3)[Gal3S(b1-4)]Glc
# How it was run: as §1
# Gal(b1-2)Gal = target: Gal(b1-2)Gal
# How it was run: as §1
# Gal(b1-3)Gal(b1-4)GlcNAc = target: Gal(b1-3)Gal(b1-4)GlcNAc
# How it was run: as §1
# Gal(b1-3)GalNAc = target: Gal(b1-3)GalNAc
# How it was run: as §1
# [13] = target: Gal(b1-3)GalNAc(b1-4)Gal(b1-4)Glc
# How it was run: as §1
# [14] = target: Gal(b1-3)GlcNAc(a1-6)Gal(b1-4)GlcNAc
# How it was run: as §1
# [15] = target: Gal(b1-3)GlcNAc(b1-6)Gal(b1-4)GlcNAc
# How it was run: as §1
# Gal(b1-3)GlcNAc6S = target: Gal(b1-3)GlcNAc6S
# How it was run: as §1
# Gal(b1-4)Glc = target: Gal(b1-4)Glc
# How it was run: as §1
# [16] = target: Gal(b1-4)GlcNAc(b1-3)Gal(b1-4)GlcNAc(b1-3)Gal(b1-4)GlcNAc(b1-2)Man(a1-3)[Gal(b1-4)GlcNAc(b1-3)Gal(b1-4)GlcNAc(b1-3)Gal(b1-4)GlcNAc(b1-2)Man(a1-6)]Man(b1-4)GlcNAc(b1-4)GlcNAc
# How it was run: as §1
# [17] = target: Gal(b1-4)GlcNAc(b1-3)Gal(b1-4)GlcNAc(b1-3)Gal(b1-4)GlcNAc(b1-2)[Gal(b1-4)GlcNAc(b1-3)Gal(b1-4)GlcNAc(b1-3)Gal(b1-4)GlcNAc(b1-6)]Man(a1-6)[Gal(b1-4)GlcNAc(b1-3)Gal(b1-4)GlcNAc(b1-3)Gal(b1-4)GlcNAc(b1-2)Man(a1-3)]Man(b1-4)GlcNAc(b1-4)[Fuc(a1-6)]GlcNAc
# How it was run: as §1
# [18] = target: Gal(b1-4)GlcNAc(b1-6)[Gal(b1-3)]GalNAc
# How it was run: as §1
# Gal3S(b1-4)Glc = target: Gal3S(b1-4)Glc
# How it was run: as §1
# Gal6S(b1-3)GlcNAc6S = target: Gal6S(b1-3)GlcNAc6S
# How it was run: as §1
# Gal6S(b1-4)Glc = target: Gal6S(b1-4)Glc
# How it was run: as §1
# Gal6S(b1-4)Glc6S = target: Gal6S(b1-4)Glc6S
# How it was run: as §1
# Gal6S(b1-4)GlcNAc = target: Gal6S(b1-4)GlcNAc
# How it was run: as §1
# Gal6S(b1-4)GlcNAc6S = target: Gal6S(b1-4)GlcNAc6S
# How it was run: as §1
# GalNAc(b1-4)GlcNAc6S = target: GalNAc(b1-4)GlcNAc6S
# How it was run: as §1
binder,measurement,setting,value
"Epa1-NP-mutant-E227A (Candida glabrata), Q6VBJ0 (protein) MILNPALFLNKCVCIYTTLILLLLTNGGYATSSNDISLASKDPTTFPLGCSPDITTPKKGLSMELYSYDFRKKGSYPCWDAAYLDPNYPRTGYKSHRLLAKVDGVTGNINFYYHATKGCTPQLGHLPASYNYPKPLTMTNFTMLLYGYFRPKVTGFHTFTISADDLLFVNFGAGNAFDCCRRDSSADHFGNYQAYAIWGSKTAKDELTVHLDAGVYYPIRLFYNNRAYDGALSFTFKTESNENTVSDFSEYFFSLDDTEEGCPGLISYDSSCASVKTSKIIGIDYHTETPNENLVPITKTIYHLGIPCTGTTTTPLCGSGFYDPLANKCVTINTSSTSSVTKTTSHTTSKEVSFHSSISSQKTLIPKSIPSPYGPIKSQSIPTEMETSSEISSSEYAFSDVISTPSHSPYTKKHSSLNSSSYTSTVIHSLTSYSISQGIFSTSLSEQNITSKSSTDKFSTATSMSNNITQSSIIISQFSTNNENYTTTSMHTSSDKISTETLNNSISTTTSILFSNSSTILKNNTTIISSDKDTHYHPVNPTIVCSTNKTEIICASITQPSISNSNNHWSSSVLKFNSTTVRSTLPSSAGSNETSINVPFSSSTESNTSTSSTSTSNSKMVRSTLPSSAGSNETSISVPFSSSTESNTSTSSTSTSNSKMVRSTLPSSAGSNETSINVPFSSSTESNTSTSSTSTSNSKTVRSTPFSSAGIIMTSLSQRNNKSASSYASSNSKCYNTADSCRKVHSTPSYLLTSSYTSEGVDYDCSLVSTKLKINDTNCVNNKHTTKSCLKTSVTTTIPTLEIKTARKSSSNTIGLHSYPTSSPNKSISSAPIIGYISSFKTIKTASPSYQTSDLTTITTITSLNNPGSTAVENTHESNDKSRKTSSNDISSKHSVIKETKDAVESSNKSHQTNTLKCSSIIIASSSHNSYESLGGTTLTLTLSKVYSPQNNDTLPFLEISEVNPSRTVLPESSKMMQYLTSTEERNKTARNTIATNIVSISTFHFEGEGNAIRMGYTQLLLMLIGIIVMNIGT",glycan array binding signal (z-score),[1],-0.214
same,glycan array binding signal (z-score),[2],-0.138
same,glycan array binding signal (z-score),[3],-0.162
same,glycan array binding signal (z-score),[4],-0.184
same,glycan array binding signal (z-score),[5],-0.204
same,glycan array binding signal (z-score),[6],-0.168
same,glycan array binding signal (z-score),[7],-0.221
same,glycan array binding signal (z-score),[8],-0.197
same,glycan array binding signal (z-score),[9],-0.13
same,glycan array binding signal (z-score),[10],-0.161
same,glycan array binding signal (z-score),[11],-0.143
same,glycan array binding signal (z-score),[12],-0.172
same,glycan array binding signal (z-score),Gal(b1-2)Gal,-0.041
same,glycan array binding signal (z-score),Gal(b1-3)Gal(b1-4)GlcNAc,2.03
same,glycan array binding signal (z-score),Gal(b1-3)GalNAc,1.28
same,glycan array binding signal (z-score),[13],3.42
same,glycan array binding signal (z-score),[14],-0.057
same,glycan array binding signal (z-score),[15],7.88
same,glycan array binding signal (z-score),Gal(b1-3)GlcNAc6S,1.37
same,glycan array binding signal (z-score),Gal(b1-4)Glc,-0.13
same,glycan array binding signal (z-score),[16],0.626
same,glycan array binding signal (z-score),[17],1.15
same,glycan array binding signal (z-score),[18],1.27
same,glycan array binding signal (z-score),Gal3S(b1-4)Glc,-0.193
same,glycan array binding signal (z-score),Gal6S(b1-3)GlcNAc6S,1.88
same,glycan array binding signal (z-score),Gal6S(b1-4)Glc,4.56
same,glycan array binding signal (z-score),Gal6S(b1-4)Glc6S,6.39
same,glycan array binding signal (z-score),Gal6S(b1-4)GlcNAc,5.93
same,glycan array binding signal (z-score),Gal6S(b1-4)GlcNAc6S,15.2
same,glycan array binding signal (z-score),GalNAc(b1-4)GlcNAc6S,-0.184
